From PubChem
The list is not random: actives were taken first. Their share in the collection is about 0.86%.
IDE inh = inhibitors of human insulin-degrading enzyme in cells. P14735. HEK cells, FAbetaB cleavage, fluorescence polarization. inhibition, % at 5.59 µM. 320,000 compounds, 0.41% hits. AID 434962;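 active = percent inhibition above the average of all tested compounds plus 3 SD, set per screening campaign, cut at about 16% in these data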;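 note: IDE supplied by intact live HEK cells; FP after avidin binding of uncleaved biotin substrate so inhibition keeps polarization high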
NOD2 RIPK2 PPI = inhibitors of human NOD2-RIPK2 interaction | 360,000 compounds, 0.38% hits | O43353 | inhibition, % at 4.98 µM | CHO BLA complementation NOD2-RIPK2, CCF4 ratio; in the data active = inhibition above about 21%
IDE act = activators of human insulin-degrading enzyme in cells; P14735; HEK cells, FAbeta-B cleavage, fluorescence polarization; 0% vehicle, 100% cell-free pure enzyme wells; activation, % at 5.96 µM; 340,000 compounds, 0.073% hits; AID 493087;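 active = activation above the mean of all tested compounds plus 3 SD, set per screening campaign, cut at about 17% in these data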
TLR4-MyD88 BLA = TLR4-MyD88 interaction inhibition in cells; O00206+Q99836; HeLa CL3-4 TLR4/MyD88 BLA complementation, FRET ratio; inhibition, % at 8.4 µM; 200,000 compounds, 0.18% hits; AID 861; in the data active = inhibition above about 25%
Target sequence (O00206 whole entry, looked up): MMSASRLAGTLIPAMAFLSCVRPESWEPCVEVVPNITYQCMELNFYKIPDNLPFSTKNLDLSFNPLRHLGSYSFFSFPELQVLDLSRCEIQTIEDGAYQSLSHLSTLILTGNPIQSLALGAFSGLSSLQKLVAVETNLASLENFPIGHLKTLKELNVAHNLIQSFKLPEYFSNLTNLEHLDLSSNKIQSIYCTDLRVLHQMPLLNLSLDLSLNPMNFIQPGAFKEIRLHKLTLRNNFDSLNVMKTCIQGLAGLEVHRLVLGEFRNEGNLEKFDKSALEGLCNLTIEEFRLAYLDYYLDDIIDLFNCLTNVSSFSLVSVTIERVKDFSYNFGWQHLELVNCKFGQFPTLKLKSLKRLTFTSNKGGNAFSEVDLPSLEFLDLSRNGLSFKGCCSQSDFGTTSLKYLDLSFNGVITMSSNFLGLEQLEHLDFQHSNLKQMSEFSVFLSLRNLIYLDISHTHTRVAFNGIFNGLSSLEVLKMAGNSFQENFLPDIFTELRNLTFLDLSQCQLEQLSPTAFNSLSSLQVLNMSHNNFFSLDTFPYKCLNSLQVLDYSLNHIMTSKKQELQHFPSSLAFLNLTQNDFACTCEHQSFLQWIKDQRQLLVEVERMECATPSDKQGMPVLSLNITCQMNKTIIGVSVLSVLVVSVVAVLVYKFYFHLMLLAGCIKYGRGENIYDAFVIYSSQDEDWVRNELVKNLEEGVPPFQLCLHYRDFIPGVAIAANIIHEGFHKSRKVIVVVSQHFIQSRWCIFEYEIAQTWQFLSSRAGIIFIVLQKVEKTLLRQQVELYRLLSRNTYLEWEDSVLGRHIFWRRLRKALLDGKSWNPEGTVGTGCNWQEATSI
Target sequence (Q99836 whole entry, looked up): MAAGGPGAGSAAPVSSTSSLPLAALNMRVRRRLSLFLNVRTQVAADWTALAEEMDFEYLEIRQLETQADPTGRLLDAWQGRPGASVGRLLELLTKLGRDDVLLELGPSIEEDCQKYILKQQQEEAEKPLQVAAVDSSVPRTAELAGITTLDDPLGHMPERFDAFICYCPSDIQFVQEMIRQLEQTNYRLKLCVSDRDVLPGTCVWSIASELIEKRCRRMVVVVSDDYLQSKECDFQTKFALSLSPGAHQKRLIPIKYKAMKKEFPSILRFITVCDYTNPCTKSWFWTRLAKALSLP
TLR9-MyD88 inh = blocks human TLR9 binding to MyD88; Q9NR96+Q99836; CHO BLA complementation TLR9-MyD88, CCF4 FRET ratio; inhibition, % at 4.98 µM; 340,000 compounds, 0.21% hits; AID 504734;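 active = inhibition above the mean over all tested compounds plus 3 SD, cut at about 21% in these data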
Numbers stand for hits.

`CCC(C)[C@@H](NC(=O)OC(C)(C)C)c1nnc(S(=O)(=O)Cc2cccc(C)c2)o1` (stereo partly drawn) gave NOD2 RIPK2 PPI 24, IDE act inactive, TLR4-MyD88 BLA inactive and TLR9-MyD88 inh inactive.
For O=C(NC1CCCc2ccccc21)c1cc(F)cc(F)c1 (stereo not drawn) the results were IDE inh inactive, NOD2 RIPK2 PPI inactive, IDE act inactive and TLR9-MyD88 inh inactive.
For CC(C)(C)OC(=O)N[C@@H](Cc1ccccc1)c1nnc(S(=O)(=O)Cc2ccccc2)o1 the results were IDE inh inactive and TLR4-MyD88 BLA inactive.
Screening CCN(CC)c1ccc(/C=C/c2cccc[n+]2C)c(OC)c1 returned IDE inh 28, NOD2 RIPK2 PPI inactive, IDE act inactive and TLR9-MyD88 inh inactive.
O=C(Nc1ccc(C(F)(F)F)cc1)N1CCN(c2ccnc3cc(Cl)ccc23)CC1 was read as IDE inh 30 and NOD2 RIPK2 PPI inactive.
For COc1cccc2cc(-c3ccccc3)oc12 the results were IDE inh inactive and NOD2 RIPK2 PPI inactive.
For COc1ccc(-c2csc3nc[nH]c(=O)c23)cc1OC the results were IDE inh inactive, NOD2 RIPK2 PPI inactive, IDE act inactive and TLR9-MyD88 inh inactive.
For COc1cc(NC(=O)Cn2ncc3c2-c2ccccc2OC3)cc(OC)c1OC the results were IDE inh inactive, NOD2 RIPK2 PPI 30, IDE act inactive, TLR4-MyD88 BLA inactive and TLR9-MyD88 inh inactive.
COc1ccc(NS(=O)(=O)c2ccc3[nH]c(=O)[nH]c3c2)cc1OC was read as IDE inh inactive, NOD2 RIPK2 PPI inactive, IDE act inactive and TLR9-MyD88 inh inactive.
For CCOc1ccc2[nH]c3c(N4CCc5ccccc5C4)ncnc3c2c1 the results were IDE inh 28 and NOD2 RIPK2 PPI inactive.
Screening Cc1sc(NC(=S)NC(=O)c2ccccc2)c(C#N)c1C returned IDE inh inactive, NOD2 RIPK2 PPI inactive, IDE act inactive, TLR4-MyD88 BLA inactive and TLR9-MyD88 inh inactive.
Screening CCOc1ncnc2c1[nH]c1ccccc12 returned IDE inh 18, NOD2 RIPK2 PPI inactive, IDE act inactive and TLR9-MyD88 inh inactive.
For C#CCOCCOCCOCCNc1nc(N2CCN(C(=O)CCCCCCCCCCNC(=O)[C@H](CO)n3cc(CCCSC)nn3)CC2)nc(N2CCN(C(=O)CCCCCCCCCCNC(=O)[C@H](CCCN=C(N)N)n3cc(C[C@@H](C)CC)nn3)CC2)n1 the results were IDE inh inactive, NOD2 RIPK2 PPI 21, IDE act 55 and TLR9-MyD88 inh inactive.
COC(=O)[C@@]1(Cc2ccc(OC)cc2)[C@H]2c3cc(C(=O)N4CCCC4)n(Cc4c(CO)[nH]cc(C)c4=O)c3C[C@H]2CN1C(=O)c1ccccc1 was read as IDE inh inactive.
CCOC(=O)C1=C(Cc2ccc(Cl)cc2)C(=O)c2ccccc2C1=O was read as IDE inh inactive, NOD2 RIPK2 PPI 29, IDE act inactive, TLR4-MyD88 BLA inactive and TLR9-MyD88 inh inactive.
Cc1ccc2[nH]c3c(N4CCc5ccccc5C4)ncnc3c2c1 was read as IDE inh 62, NOD2 RIPK2 PPI inactive, IDE act inactive, TLR4-MyD88 BLA inactive and TLR9-MyD88 inh inactive.
O=C(Cc1ccc(-n2c(=O)[nH]c3ccsc3c2=O)cc1)N1CCN(c2ccc(Cl)cc2)CC1 was read as IDE inh 21, NOD2 RIPK2 PPI inactive, IDE act inactive, TLR4-MyD88 BLA inactive and TLR9-MyD88 inh inactive.
For Cc1ccc(S(=O)(=O)N2CCOCC2)cc1C(=O)Nc1ccc(-c2cn3ccsc3n2)cc1 the results were IDE inh 20, NOD2 RIPK2 PPI inactive, IDE act inactive, TLR4-MyD88 BLA inactive and TLR9-MyD88 inh inactive.
O=C(CCS(=O)(=O)c1ccccc1)Nc1ccc(S(=O)(=O)Nc2ncccn2)cc1 was read as IDE inh inactive, NOD2 RIPK2 PPI inactive, IDE act inactive and TLR9-MyD88 inh inactive.
`CNC(=O)c1cc(C)c(-c2ccccc2)s1` gave IDE inh inactive, NOD2 RIPK2 PPI inactive, IDE act inactive, TLR4-MyD88 BLA inactive and TLR9-MyD88 inh inactive.
`COc1ccccc1[C@H]1C(c2cccc(Cl)c2)=NN(c2ccccc2)[C@@H]1CO` gave NOD2 RIPK2 PPI 37, IDE act inactive and TLR9-MyD88 inh inactive.
Screening COc1ccc(C(c2c(O)ccc3ccccc23)N2CCOCC2)c(OC)c1 (stereo not drawn) returned IDE inh inactive, NOD2 RIPK2 PPI 48, IDE act inactive, TLR4-MyD88 BLA inactive and TLR9-MyD88 inh inactive.
`O=C(c1ccccc1)C(CCC(CN1CCOCC1)C(=O)c1ccccc1)CN1CCOCC1` (stereo not drawn) gave IDE inh inactive, NOD2 RIPK2 PPI 30, IDE act inactive, TLR4-MyD88 BLA inactive and TLR9-MyD88 inh inactive.
Screening COC(=O)CSc1nc(N)c2c3c(sc2n1)CCCC3 returned IDE inh inactive, NOD2 RIPK2 PPI inactive, IDE act inactive, TLR4-MyD88 BLA inactive and TLR9-MyD88 inh inactive.
`O=c1[nH]c(Sc2ccc([N+](=O)[O-])cc2[N+](=O)[O-])nc2ccccc12` gave IDE inh inactive, NOD2 RIPK2 PPI inactive, IDE act inactive and TLR9-MyD88 inh inactive.
For O=C(Cn1cnc2cc(Cl)ccc2c1=O)Nc1ccc2c(c1)OCO2 the results were IDE inh inactive, NOD2 RIPK2 PPI inactive, IDE act inactive, TLR4-MyD88 BLA inactive and TLR9-MyD88 inh inactive.
`O=S(=O)(c1cc(Cl)cc(Cl)c1O)N1CCC2(CC1)OCCO2` gave IDE inh inactive, NOD2 RIPK2 PPI inactive, IDE act inactive and TLR9-MyD88 inh inactive.
